TDP1 cell CPT = DT40-hTDP1 cell growth loss with CPT; Potency, µM (highest dose often 46.2 µM), inactives show at the top dose activity change, negative = growth inhibition, actives largely listed as inhibitors; 420,000 compounds, 12% hits; AID 686979; chicken DT40 Tdp1-/-;hTDP1 cells + 20 nM CPT, ATP luminescence, 48 h; note: potency is the fitted concentration of half-maximal effect; nearly all actives have a fitted effect of over 55% in size
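Cell growth measured by CellTiter-Glo luminescence after a minimum 48 h, 37 C compound exposure with 20 nM CPT in Tdp1-knockout DT40 cells stably expressing hTDP1, seeded 400/well; qHTS titration format.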
ALOX12 inh = inhibitors of human 12S-lipoxygenase ALOX12; P18054; purified 12hLO, xylenol orange hydroperoxide absorbance; Potency, µM (top dose mostly 108 µM), for inactives: top-dose activity change, negative = inhibition, actives largely listed as inhibitors; 580,000 compounds, 1.1% hits; note: potency is the fitted concentration of half-maximal effect
Target sequence (P18054 whole entry, looked up): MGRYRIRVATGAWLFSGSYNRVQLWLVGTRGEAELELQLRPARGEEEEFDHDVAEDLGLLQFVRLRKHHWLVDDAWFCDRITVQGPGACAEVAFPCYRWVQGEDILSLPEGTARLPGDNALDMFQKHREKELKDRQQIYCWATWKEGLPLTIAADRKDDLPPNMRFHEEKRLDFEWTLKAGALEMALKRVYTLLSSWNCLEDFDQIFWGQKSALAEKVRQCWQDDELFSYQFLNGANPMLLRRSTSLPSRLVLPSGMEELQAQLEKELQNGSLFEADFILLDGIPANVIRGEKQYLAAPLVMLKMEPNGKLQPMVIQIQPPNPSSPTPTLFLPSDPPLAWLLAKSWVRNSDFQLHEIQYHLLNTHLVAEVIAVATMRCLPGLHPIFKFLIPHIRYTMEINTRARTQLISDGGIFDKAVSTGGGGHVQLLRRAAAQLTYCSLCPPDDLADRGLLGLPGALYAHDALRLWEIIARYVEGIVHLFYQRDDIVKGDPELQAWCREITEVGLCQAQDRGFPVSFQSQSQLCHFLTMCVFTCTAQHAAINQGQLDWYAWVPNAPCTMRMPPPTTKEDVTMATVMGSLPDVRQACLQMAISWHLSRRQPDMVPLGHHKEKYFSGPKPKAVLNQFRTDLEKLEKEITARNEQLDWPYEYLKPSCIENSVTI
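Purified human 12hLO (150 nM final) in 25 mM Hepes, 0.01% Triton X-100, pH 7.0 was preincubated 15 min at room temperature with compound. Then 40 uM arachidonic acid was added, 30 min. Hydroperoxide was read by Fe-XO absorbance ratio 573/405 nm.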
DT40 TDP1 no CPT = qHTS for Inhibitors of human tyrosyl-DNA phosphodiesterase 1 (TDP1): qHTS in cells in absence of CPT. 420,000 compounds, 15% hits. AID 686978, 2013. Potency, µM (top dose mostly 46.2 µM), for the others: at the top dose activity change, negative = growth inhibition, actives largely listed as inhibitors. DT40 Tdp1-/- hTDP1 cells, no CPT, ATP luminescence, 48 h; note: potency is the fitted concentration of half-maximal effect; nearly all actives have a fitted effect of over 55% in size
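Growth of hTDP1-complemented DT40 Tdp1-knockout cells is measured by ATP luminescence after at least 48 hr compound exposure at 37 °C, with DMSO substituting for the 20 nM CPT used in the parallel screen.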
IL-1B inflam inh = blocks inflammasome-driven IL-1 beta release | 360,000 compounds, 4.7% hits | activity change, % at 57.5 µM | THP-1 LPS/ATP IL-1B secretion, AlphaLISA, 16 h; stronger effect = lower value; in the data active = activity change below about -50%; inconclusive = mostly about -30% to -49%
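THP-1 cells pretreated 1 hr with compounds (up to 57.5 uM final), then stimulated with LPS (250 ng/mL final) plus ATP (1.25 mM final); secreted IL-1B measured by AlphaLISA after 16 hr, decreased signal indicating inhibition.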
HT1080 IDH1KD tx = toxicity to HT-1080 IDH1 knockdown cells (counter line); HT-1080 IDH1 knockdown viability, ATP luminescence, 48 h; Potency, µM (doses to about 46.1 µM), for the others: at the top dose activity, negative = toxicity, actives largely listed as cytotoxic; 360,000 compounds, 2% hits;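 note: potency is the fitted concentration of half-maximal effect; 0% = DMSO wells and -100% = cell-free medium wells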
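IDH1KD HT-1080 cells, 750/well, RPMI + 5% FBS; compound pinned after 2 h settling; 48 h, 37 °C; CellTiter-Glo luminescence; % activity normalised to DMSO and no-cell wells; curves fitted, classed by r2 and efficacy.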
HT1080NT lethal = kills 2HG-producing HT-1080-NT fibrosarcoma cells; 360,000 compounds, 1.6% hits; HT-1080-NT fibrosarcoma viability, CellTiter-Glo ATP luminescence, 48 h; Potency, µM (titrated, usually from 46.1 µM), inactives show at the top dose activity, negative = less viability, actives largely listed as cytotoxic;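 note: NT is the 2HG producing partner of a matched IDH1 knockdown line; potency is the fitted concentration of half-maximal effect; 0% = DMSO-treated cells and -100% = media-only wells without cells; nearly all actives have a fitted effect of over 55% in size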
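Fibrosarcoma NT cells, 750 per well in 5% FBS RPMI, were exposed to compound for 48 hours. Viability: CellTiter-Glo luminescence.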
* = called active by the depositor; ? = inconclusive; · = no result shown; [ ] = another dose, or the depositor's remark. The sample as a whole holds a higher share of hits than the screen did. Unless noted, calls come from the whole dose curve; as a rule, active = well fitted curve in the direction sought with a large enough effect; inconclusive = small, poorly fitted or top-dose-only effect, or another doubt; inactive = no such curve, though single readings can be large; an effect the other way counts as inactive or inconclusive. Unless noted, % is set by controls: 0 for no effect and ±100 for the full control effect.

SMILES	TDP1 cell CPT	ALOX12 inh	DT40 TDP1 no CPT	IL-1B inflam inh	HT1080 IDH1KD tx	HT1080NT lethal
C/C(=C\c1cccc(Br)c1)C(=O)c1c(C)cc(C)[nH]c1=O	-27%	-1%	-17%	-71*	-6%	-5%
Cc1cccc(C)c1NC(=O)C1(C)CSCC(=O)N1Cc1cccc(F)c1 (stereo not given)	13%	?	-14%	-20	0%	-8%
Cc1ccccc1OCc1nnc(SCC(=O)Nc2ccc3nc(SCC(=O)Nc4ccccc4)sc3c2)n1C	?	2%	15µM*	27	?	-15%
O=C(COC(=O)c1ccccc1Nc1ccccc1)c1ccccc1	-16%	2%	-25%	-60*	-23%	-3%
COc1ccc(-c2nn3c(=O)c(C)nnc3s2)cc1	-3%	·	11%	20	2%	3%
COc1cc2c(cc1OC)C(Cc1ccccc1[N+](=O)[O-])=NCC2	?	?	23µM*	12	-1%	-1%
CCOC(=O)N1CCc2c(sc3c2c(=O)n(-c2ccccc2C(F)(F)F)c(=O)n3Cc2ccccc2C)C1	18µM*	-8%	?	·	·	·
CC1(C)CC(=O)C2=C(C1)Oc1ncn(CCCO)c(=N)c1C2c1ccccc1 (stereo not given)	-13%	0%[57.4 µM]	2%	-15	2%	-2%
CC12CCC(=O)N1C(C(=O)OCC(=O)Nc1ccc(Cl)c(Cl)c1)CS2 (stereo not given)	-19%	0%	?	-58*	0%	-20%
O=c1[nH]c(=O)c2ncn(C3OC(CO)C(O)C3O)c2[nH]1 (stereo not given)	2%	0%	-5%	·	·	·
Cc1cc2nc(-c3ccccc3)c(CC(C)(C)C)n2c(C)c1Br	15µM*	-7%	18µM*	99	-26%	-21%
CC1CN(C(=O)CCC(=O)NCc2cccc(Cl)c2)c2ccccc2S1 (stereo not given)	-25%	0%	-28%	·	·	·
COc1ccc2ccc3cccc[n+]3c2c1	5%	4%	-5%	-8	-18%	-12%
NC(=O)c1ccccc1N/C=C/C(=O)c1cccs1	-15%	0%	-22%	-21	-17%	-3%
CC(C)CN(C(=O)COC(=O)/C=C/c1ccc(Cl)c(Cl)c1)c1c(N)n(Cc2ccccc2)c(=O)[nH]c1=O	?	-6%	?	?	2%	1%
OC1(Cn2ccnc2)CCN(Cc2ccccc2Cn2cccn2)CC1	·	23%	·	·	·	·
COc1cc(C(=O)Nc2cccc3c2CCCC3)cc(OC)c1OC	?	-7%	?	-3	-14%	-5%
Cc1ccc(S(=O)(=O)/N=C2\SC(CC(=O)Nc3ccc(F)cc3)C(=O)N2c2ccccc2)cc1 (stereo not given)	-2%	-18%	-17%	14	1%	-1%
O=C(NCc1ccc(F)cc1)c1cc(C2CCCCN2C(=O)OCCF)on1 (stereo not given)	?	-23%	?	-3	10%	5%
O=S1(=O)CCS(=O)(=O)C1c1ccccc1	?	0%	?	?	21µM*	23µM*
CC(C)NC(=O)c1ccc2nccn2c1	·	-1%[12.5 µM]	·	·	·	·
O=C(NCCNc1ccc([N+](=O)[O-])cc1C(F)(F)F)c1cccc(F)c1	?	-7%	21µM*	0	-28%	-16%
CCOC(=O)C1=CCN(S(=O)(=O)c2ccc(C)cc2)C1c1ccc(CC)cc1 (stereo not given)	?	0%	18µM*	0	?	?
COc1cccc(OCc2nc3ccccc3[nH]2)c1	13µM*	27%	?	-15	-20%	-16%
